Most compounds without a hit are left out; they make up all but 3.5% or so of the library.
TEAD-YAP inh – TEAD-YAP interaction inhibition; HEK-TIYL cells, TEAD-Gal4/YAP UAS-luciferase luminescence; inhibition, % at 9.12 µM; 1.4% of 640,000 active; in the data active means inhibition above about 32%
MITF inh – blocks human microphthalmia-associated transcription factor. inhibition, % at 2.6 µM. O75030. AlphaScreen MITF homodimerization, bead proximity signal. 0.91% of 650,000 active; in the data active means inhibition above about 50%
GPR151 ag – human GPR151 activation | Q8TDV0 | PathHunter beta-arrestin GPR151 cells, luminescence | activation, % at 11.2 µM | 1% of 650,000 active; in the data active means activation above about 4.9%
FBW7 act – human FBW7 E3 ligase activation, primary screen | AlphaScreen FBW7–phospho-cyclin E peptide binding, activator screen | normalized activity (activation), % at 26.1 µM | 0.13% of 650,000 active | AID 1259310; in the data active means normalized activity above about 1.9%;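 further: purified mutant Fbw7 with reduced substrate affinity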
Target sequence (Q969H0 whole entry, looked up): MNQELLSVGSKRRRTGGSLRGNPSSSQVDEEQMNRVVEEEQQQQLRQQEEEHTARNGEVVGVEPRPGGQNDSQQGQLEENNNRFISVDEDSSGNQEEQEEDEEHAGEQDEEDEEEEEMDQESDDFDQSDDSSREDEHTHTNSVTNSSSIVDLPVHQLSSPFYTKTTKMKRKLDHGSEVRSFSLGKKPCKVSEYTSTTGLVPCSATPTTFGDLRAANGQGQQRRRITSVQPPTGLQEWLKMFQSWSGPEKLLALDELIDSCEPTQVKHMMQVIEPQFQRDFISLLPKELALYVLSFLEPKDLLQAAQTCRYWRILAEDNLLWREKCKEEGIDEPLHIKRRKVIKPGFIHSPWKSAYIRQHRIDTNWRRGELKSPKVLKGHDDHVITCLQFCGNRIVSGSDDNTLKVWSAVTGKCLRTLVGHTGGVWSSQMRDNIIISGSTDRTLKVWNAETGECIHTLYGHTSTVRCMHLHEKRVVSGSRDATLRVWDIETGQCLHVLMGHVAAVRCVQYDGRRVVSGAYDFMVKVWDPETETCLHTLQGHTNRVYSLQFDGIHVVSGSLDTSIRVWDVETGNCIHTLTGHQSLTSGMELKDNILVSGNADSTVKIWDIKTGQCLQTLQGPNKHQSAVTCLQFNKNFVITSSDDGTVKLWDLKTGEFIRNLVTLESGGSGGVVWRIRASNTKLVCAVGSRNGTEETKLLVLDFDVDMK
GPR151 confirm – human GPR151 activation, confirmation screen | shares compounds with GPR151 ag | GPR151 PathHunter beta-arrestin cells, luminescence, 90 min; % of EA-reagent control over plate median | activation, % at 11.2 µM | 6,700 tested, under 10 active | AID 1508609;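 active means mean percent activation across replicates above the confirmation screen cutoff of 4.91%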
GPR119 counter – GPR119 activation, counter-screen for GPR151 activators | GPR119 PathHunter beta-arrestin cells, luminescence, 90 min; 0 = compound-well median, 100 = enzyme-acceptor control | 0.3% of 6,700 active | activation, % at 11.2 µM | shares compounds with GPR151 ag;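 active means mean percent activation in the counterscreen above 29.09%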;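 further: counterscreen on off-target GPR119 to flag nonselective hits from the GPR151 activator screen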
Numbers stand for hits; 0 = inactive; - = no result shown.

SMILES	TEAD-YAP inh	MITF inh	GPR151 ag	FBW7 act	GPR151 confirm	GPR119 counter
CN1C(=O)/C(=C/c2ccc(-c3ccccc3[N+](=O)[O-])o2)NC1=S	0	0	0	0	-	-
COc1cc(CN2CCCC2)c([N+](=O)[O-])cc1OC	0	0	0	0	-	-
COC(=O)C(C)CN1CCc2ccccc2C1 (stereo not drawn)	0	0	0	0	-	-
CCOc1ccc(NC(=O)C2CCN(c3nc4ccc(OCC)cc4s3)CC2)cc1	0	0	0	0	-	-
Oc1ccccc1CNc1cc2c(cc1Br)OCCO2	0	0	19	0	0	0
CC(C)c1nnc2n1CCN(C(=O)c1cc(=O)c3ccccc3o1)CC2	0	0	7.3	0	0	0
O=C(Nc1ccc2c(c1)Cc1ccccc1-2)c1cc(Cl)ccc1Cl	0	0	0	0	-	-
Cc1cc(C)c(S(=O)(=O)NCCc2ccc(S(N)(=O)=O)cc2)c(C)c1	0	0	7.1	0	0	0
Cc1cccc(NC(=O)CN(c2ccc(Cl)cc2C)S(C)(=O)=O)c1	0	0	0	0	-	-
COc1ccc(/C=C2\C(=O)NC(=O)N(c3ccccc3OC)C2=O)cc1	0	0	4.9	0	0	0
O=C(C1c2ccccc2Sc2ccccc21)N1CCCC1	0	0	0	0	-	-
CN(C)CC(=O)Nc1ccccc1Br	0	0	0	0	-	-
CC1C2NC(=S)NC1(C)Oc1ccccc12 (stereo not drawn)	0	0	7.4	0	0	0
Oc1ccc2nc(-c3ccccc3)[nH]c2c1	0	0	0	0	-	-
O=C(CN1CC(=O)Oc2ccccc21)NCC1CCCO1 (stereo not drawn)	0	0	13	0	0	0
Cc1ccc2nc(-c3ccccc3)cc(C(=O)NCCOc3ccccc3)c2c1	0	0	0	0	-	-
Nc1nonc1C(=O)N/N=C\c1cc([N+](=O)[O-])ccc1Cl	0	0	0	0	-	-
COc1cc(Nc2nc(NCCCN3CCCC3=O)c3ncn(C(C)C)c3n2)cc(OC)c1OC	0	0	13.0	0	0	0
OC1CCN(C2CCN(c3nncc(-c4ccc(C(F)(F)F)cc4)n3)CC2)CC1	0	0	7.3	0	0	0
COc1ccc(C(O)C(C)c2nc3ccccc3n2C)cc1 (stereo not drawn)	0	0	6.3	0	0	0
CC(C)c1ccc(Cn2ccc3c4c(N)nc(NC5CC5)nc4ccc32)cc1	-	0	6.5	0	6.5	106
OC(COCc1ccc2c(c1)OCO2)CN1CCN(Cc2ccccc2)CC1 (stereo not drawn)	0	0	6.9	0	0	0
CC1CCCCN1C(=O)Cn1c(=O)n(-c2ccc(F)cc2)c(=O)c2sccc21 (stereo not drawn)	0	0	5.2	0	0	0
CC(C)C[C@H]1C(=O)N2CCN(C(=O)c3cccc(F)c3F)C[C@@H]2C(=O)N1C	0	0	6.6	0	0	0
CCOC(=O)c1c(C)[nH]c(C(=O)CSc2nnnn2-c2ccc(Cl)cc2)c1C	0	0	0	0	-	-
SMILES	TEAD-YAP inh	MITF inh	GPR151 ag	FBW7 act	GPR151 confirm	GPR119 counter
CN1CCC(Oc2cc(-c3cn[nH]c3)ccc2NC(=O)[C@@H]2COc3ccccc3O2)CC1	0	0	0	0	-	-
CCn1nc(C)c(CNCc2cn[nH]c2-c2ccc(OC)c(F)c2)c1C	0	0	5.4	0	0	0
CCN(CC)C(=O)Cn1c(=O)n(-c2ccccc2)c(=O)c2oc3ccccc3c21	0	0	0	0	-	-
COc1cccc(/C=N/N(CCC#N)C2=NS(=O)(=O)c3ccccc32)c1O	0	0	10.4	0	0	0
COc1ccc(-c2cccc(C(=O)NCCO)n2)cn1	0	0	0	0	-	-
Cc1cc(C)n(-c2cc(NCCNC(=O)C(C)(C)Oc3ccc(Cl)cc3)nc(C)n2)n1	0	0	8.6	0	0	0
COc1ccc2[nH]c(=O)c(=O)[nH]c2c1	0	0	0	0	-	-
Cc1nc2nc(C(F)(F)F)[nH]n2c(=O)c1Cc1ccccc1	0	0	8.1	0	0	0
COc1cc(OC)c(OC)cc1CN1CCN(Cc2ccccc2Br)CC1	0	0	0	0	-	-
CCOC(=O)c1cccc(NC(=O)CCc2c(C)nc3nc(CN)nn3c2C)c1	0	0	5.9	0	0	0
COc1cc(NC(=O)C2COc3ccccc3C2)ccc1-c1cn[nH]c1 (stereo not drawn)	0	0	0	0	-	-
COC(c1ccc2c(c1)CN(C(=O)c1nc3ncccn3n1)CCO2)C1CCCCC1 (stereo not drawn)	0	0	9.5	0	0	0
Cc1cc(NCc2ccccc2)n2ncnc2n1	0	0	0	0	-	-
COc1ccc(CCc2nnc(CCC(=O)N3CCC(C(O)C(C)C)CC3)o2)cc1 (stereo not drawn)	0	0	0	0	-	-
CCOc1ccc(CNCc2c(C(=O)O)c(C)n(Cc3ccccc3F)c2C)cc1	0	0	0	0	-	-
COc1ccc(-c2nc(N)c3cc(OC)c(OC)cc3n2)cc1	0	0	0	0	-	-
CCOC(=O)c1c(NC(=O)/C(C#N)=C/c2ccc(F)cc2)sc(C)c1C	0	0	0	0	-	-
CC1(C)Cc2cccc(OCC(=O)NC3=NCCS3)c2O1	0	0	5.9	0	0	0
CCc1noc(C)c1C(=O)OCC(=O)Nc1cc(C)on1	0	0	5.3	0	0	0
O=C(CSCCc1ccccn1)Nc1ccccc1Cl	0	0	8.0	0	0	0
Cc1nc2c(c(=O)[nH]1)CCN(C(=O)CN1C(=O)C3C4CCC(C4)C3C1=O)C2 (stereo not drawn)	0	0	0	0	-	-
CCOC(=O)C1=C(C)N=c2s/c(=C\c3ccc(OC)c(I)c3)c(=O)n2C1c1ccccc1 (stereo not drawn)	0	0	0	0	-	-
COc1ccc(C2CC(=O)C3=C(C2)NC(C)=C(C(=O)OC2CCCC2)C3c2ccccc2OC)cc1OC (stereo not drawn)	0	0	0	0	-	-
CCc1n(CC(=O)c2ccc(Br)cc2)c2ccccc2[n+]1C	0	0	0	0	-	-
Cc1cc(C(=O)NC(C)C(=O)O)cc(C)c1[N+](=O)[O-] (stereo not drawn)	0	0	5.0	0	0	0
SMILES	TEAD-YAP inh	MITF inh	GPR151 ag	FBW7 act	GPR151 confirm	GPR119 counter
O=C(Nc1ccc(N2CCOCC2)cc1)c1ccnc(Nc2ccc(N3CCOCC3)cc2)c1	0	0	0	0	-	-
COC(=O)c1cn(NC(=O)/C=C/c2ccc(Br)cc2)c(=O)c2ccccc12	0	0	7.8	0	0	0
CC1(c2ccc3c(c2)OCCO3)NC(=O)N(Cc2cc(=O)oc3cc4c(cc23)CCC4)C1=O (stereo not drawn)	0	0	6.7	0	0	0
O=C(C1CC12CCN(Cc1nc3ccccc3[nH]1)CC2)N1CCN(c2ccccc2)CC1 (stereo not drawn)	0	0	0	0	-	-
O=[N+]([O-])c1c(N2CCCCC2)c([N+](=O)[O-])c2nsnc2c1N1CCCCC1	0	0	5.6	0	0	0
O=C(CC1S/C(=N\N=C\c2cccc(O)c2)NC1=O)Nc1ccccc1C(F)(F)F (stereo not drawn)	0	0	0	0	-	-

Screening data: PubChem, The Scripps Research Institute Molecular Screening Center
